Measured values from PubChem BioAssay (NCATS).
Several values for one entry are separate records, joined by “and”; a condition that tells them apart may be missing. Equal values may be shown once. Inconclusive results are not listed. Values without a mark were called inactive. Activity calls are given as the source filed them. Calls come from the whole dose curve; as a rule, active = well fitted curve in the direction sought with a large enough effect; inconclusive = small, poorly fitted or top-dose-only effect, or another doubt; inactive = no such curve, though single readings can be large or run the other way.

Test: qHTS Assay for Identifying Gametocytocidal Compounds (AID 743244);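 for max response: actives lower the fluorescent signal which means gametocytes are killed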
Details: P. falciparum 3D7 stage III-V gametocytes, alamarBlue, 72 h; max response: stronger effect = lower value
How it was run: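 In this qHTS viability screen, late-stage 3D7 gametocytes are incubated with compound for 72 h, then with alamarBlue for 24 h; reduced resorufin fluorescence marks killing.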
% is set by controls: 0 for no effect and ±100 for the full control effect; potency is the fitted concentration of half-maximal effect.

SMILES: Cc1ncc2n1-c1ccc(Cl)cc1C(c1ccccc1F)=NC2
- max response: -2.43%

SMILES: COc1ccc(CN2CCNCC2)c(OC)c1OC
- max response: -9.77%

SMILES: CCN(CC)Cc1nccn1-c1ccc([N+](=O)[O-])cc1C(=O)c1ccccc1Cl
- Potency: 16.6 µM (active)

SMILES: CN(C)CCc1c[nH]c2ccccc12
- max response: 16.8%

SMILES: OC(O)C(Cl)(Cl)Cl
- max response: -5.08%

SMILES: C[C@]12CC[C@H](O)CC1=CC[C@@H]1[C@@H]2CC[C@]2(C)C(=O)CC[C@@H]12
- max response: -7.96%

SMILES: C[C@@H]1O[C@@H](O[C@@H]2C=C3CC[C@@H]4[C@H](CC[C@]5(C)[C@@H](c6ccc(=O)oc6)CC[C@]45O)[C@@]3(C)CC2)[C@H](O)[C@H](O)[C@H]1O
- max response: 11.2%

SMILES: Clc1ccc(CO/N=C(\Cn2ccnc2)c2ccc(Cl)cc2Cl)c(Cl)c1
- Potency: 10 µM (active)

SMILES: CC(C)[N+](C)(CCC(C(N)=O)(c1ccccc1)c1ccccc1)C(C)C
- max response: 0.0209%

SMILES: O=C1NCN(c2ccccc2)C12CCN(CCCOc1ccc(F)cc1)CC2
- max response: 0.637%

SMILES: CNC(C)Cc1ccccc1OC (stereo unspecified)
- max response: 0.178%

SMILES: CC[C@H]1C[C@@H]2C[C@H]3c4[nH]c5ccc(OC)cc5c4CCN(C2)[C@@H]13
- max response: 5.97%

SMILES: CC(Cc1ccccc1)NCc1ccccc1Cl (stereo unspecified)
- max response: 9%

SMILES: CCOC(=O)NC(O)C(Cl)(Cl)Cl (stereo unspecified)
- max response: 9.34%

SMILES: Oc1ccc2[nH]cc(CCCCN3CC=C(c4ccccc4)CC3)c2c1
- max response: -6.56%

SMILES: CCC1(c2ccccc2)CCC(=O)NC1=O (stereo unspecified)
- max response: -3.28%

SMILES: O=C1CC2(CCCC2)CC(=O)N1CCCCN1CCN(c2ncccn2)CC1
- max response: 13.6%

SMILES: COc1cc(CC(C)N)c(OC)cc1Br (stereo unspecified)
- max response: -17.7% and 14.6%

SMILES: C[C@@H]1CC[C@H]2[C@@H](C)C(=O)O[C@@H]3O[C@@]4(C)CC[C@@H]1[C@]32OO4
- Potency: 0.132 µM (active)

SMILES: CC1=C2[C@H]3OC(=O)[C@@H](C)[C@@H]3CC[C@@]2(C)C=CC1=O
- max response: 4.47%

SMILES: C[C@H]1CNCCc2ccc(Cl)cc21
- max response: 16.3%

SMILES: C[C@]12CC[C@H]3[C@@H](CCC4=CC(=O)CC[C@@H]43)[C@@H]1CC[C@@H]2O
- max response: -13.9% and -1.26%

SMILES: Cc1nnc2n1-c1sc(CCc3ccc(CC(C)C)cc3)cc1C(c1ccccc1Cl)=NC2C (stereo unspecified)
- max response: -7.02%

SMILES: COP(=S)(OC)Oc1ccc(S(N)(=O)=O)cc1
- max response: 5.01%

SMILES: Nc1ccc(N)cc1
- max response: -1.22%

SMILES: CCCOC(=O)Cc1ccc(OCC(=O)N(CC)CC)c(OC)c1
- max response: -6.3%

SMILES: CC(C)=CCN1CC[C@@]2(C)c3cc(O)ccc3C[C@@H]1[C@@H]2C
- max response: -13.8%

SMILES: CC(C)C(Br)C(=O)NC(N)=O (stereo unspecified)
- max response: 6.08%

SMILES: CCN(Cc1ccc(Cl)nc1)/C(=C/[N+](=O)[O-])NC
- max response: 8.58%

SMILES: C[C@]12CC[C@H]3[C@@H](CC=C4C[C@@H](O)CC[C@@]43C)[C@@H]1CC[C@@H]2O
- max response: -0.897%

SMILES: CN1C(=O)CN=C(c2ccccc2)c2cc(Cl)ccc21
- max response: -5.96%

SMILES: CCOC(=O)c1cncn1C(C)c1ccccc1 (stereo unspecified)
- max response: -8.82%

SMILES: NCc1cccnc1
- max response: -3.33%

SMILES: NC1(c2ccccc2)CCCCC1
- max response: 3.42%

SMILES: CCOC(=O)NC(C)(C)Cc1ccc(Cl)cc1
- max response: -1.19%

SMILES: O=C(N[C@@H]1N=C(c2ccccc2F)c2cccc3c2N(CC3)C1=O)c1cc2ccccc2[nH]1
- max response: -8.36%
